Test results as given in the supplement of paper PMC8728848.
Only a selection was taken, and the strongest signals are over-represented in it overall.

Columns and labels:
Assay in all cases: glycan array binding signal (z-score within array); higher = stronger binding
Conditions in all cases: glycan notation: IUPAC condensed, linker removed
Fuc(a1-2)Gal = target: Fuc(a1-2)Gal
Method in brief: (§1)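 The binding signal is a Z-score computed within each array and averaged over linkers. Arrays of the same protein sequence at different concentrations or buffers were also averaged together. Data originate from 3228 arrays in the Consortium for Functional Glycomics database, kept only where the protein sequence was available.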

[1] = target: Fuc(a1-2)Gal(b1-3)GlcNAc(b1-3)[Fuc(a1-2)Gal(b1-3)GlcNAc(b1-6)]GalNAc
Method in brief: as §1

[2] = target: Fuc(a1-2)Gal(b1-3)[Fuc(a1-4)]GlcNAc(b1-2)Man(a1-3)[Fuc(a1-2)Gal(b1-3)[Fuc(a1-4)]GlcNAc(b1-2)Man(a1-6)]Man(b1-4)GlcNAc(b1-4)[Fuc(a1-6)]GlcNAc(b1-4)[Fuc(a1-6)]GlcNAc
Method in brief: as §1

[3] = target: Fuc(a1-2)Gal(b1-4)GlcNAc(b1-2)Man(a1-3)[Fuc(a1-2)Gal(b1-4)GlcNAc(b1-2)Man(a1-6)]Man(b1-4)GlcNAc(b1-4)GlcNAc
Method in brief: as §1

[4] = target: Fuc(a1-2)Gal(b1-4)GlcNAc(b1-6)GalNAc
Method in brief: as §1

Fuc(a1-2)Gal6S(b1-4)Glc = target: Fuc(a1-2)Gal6S(b1-4)Glc
Method in brief: as §1

[5] = target: Fuc(a1-2)[Gal(a1-3)]Gal(b1-4)[Fuc(a1-3)]GlcNAc(b1-3)GalNAc
Method in brief: as §1

[6] = target: Fuc(a1-2)[GalNAc(a1-3)]Gal(b1-4)GlcNAc(b1-2)Man(a1-3)[Fuc(a1-2)[GalNAc(a1-3)]Gal(b1-4)GlcNAc(b1-2)Man(a1-6)]Man(b1-4)GlcNAc(b1-4)[Fuc(a1-6)]GlcNAc
Method in brief: as §1

[7] = target: Fuc(a1-2)[GalNAc(a1-3)]Gal(b1-4)[Fuc(a1-3)]GlcNAc(b1-3)GalNAc
Method in brief: as §1

[8] = target: Fuc(a1-3)[GalNAc(b1-4)]GlcNAc
Method in brief: as §1

[9] = target: Fuc(a1-3)[GalNAc(b1-4)]GlcNAc6S
Method in brief: as §1

Gal(a1-2)Gal = target: Gal(a1-2)Gal
Method in brief: as §1

[10] = target: Gal(a1-3)Gal(b1-4)GlcNAc(b1-6)GalNAc
Method in brief: as §1

[11] = target: Gal(b1-3)GalNAc(b1-4)[Neu5Ac(a2-3)]Gal(b1-4)Glc
Method in brief: as §1

[12] = target: Gal(b1-3)GlcNAc(b1-2)[Gal(b1-3)GlcNAc(b1-6)]Man(a1-6)[Gal(b1-3)GlcNAc(b1-2)Man(a1-3)]Man(b1-4)GlcNAc(b1-4)GlcNAc
Method in brief: as §1

[13] = target: Gal(b1-3)GlcNAc(b1-3)Gal(b1-4)GlcNAc(b1-2)Man(a1-3)[Gal(b1-3)GlcNAc(b1-3)Gal(b1-4)GlcNAc(b1-2)Man(a1-6)]Man(b1-4)GlcNAc(b1-4)GlcNAc
Method in brief: as §1

[14] = target: Gal(b1-3)GlcNAc(b1-3)Gal(b1-4)[Fuc(a1-3)]GlcNAc(b1-6)[Gal(b1-3)GlcNAc(b1-3)]Gal(b1-4)Glc
Method in brief: as §1

[15] = target: Gal(b1-3)GlcNAc(b1-6)GalNAc
Method in brief: as §1

[16] = target: Gal(b1-3)[Neu5Ac(a2-6)]GalNAc
Method in brief: as §1

[17] = target: Gal(b1-4)GalNAc(a1-3)[Fuc(a1-2)]Gal(b1-4)GlcNAc
Method in brief: as §1

[18] = target: Gal(b1-4)GlcNAc(b1-2)Man(a1-3)[Gal(b1-4)GlcNAc(b1-2)Man(a1-6)][GlcNAc(b1-4)]Man(b1-4)GlcNAc(b1-4)[Fuc(a1-6)]GlcNAc
Method in brief: as §1

[19] = target: Gal(b1-4)GlcNAc(b1-2)[Gal(b1-4)GlcNAc(b1-4)]Man(a1-3)[Gal(b1-4)GlcNAc(b1-2)Man(a1-6)]Man(b1-4)GlcNAc(b1-4)GlcNAc
Method in brief: as §1

Gal3S(b1-4)GlcNAc = target: Gal3S(b1-4)GlcNAc
Method in brief: as §1

[20] = target: Gal3S(b1-4)[Fuc(a1-3)]GlcNAc
Method in brief: as §1

Gal3S6S(b1-4)GlcNAc6S = target: Gal3S6S(b1-4)GlcNAc6S
Method in brief: as §1

Gal4S6S(b1-4)GlcNAc = target: Gal4S6S(b1-4)GlcNAc
Method in brief: as §1

GalNAc(b1-4)Gal(b1-4)Glc = target: GalNAc(b1-4)Gal(b1-4)Glc
Method in brief: as §1

GalNAc(b1-4)GlcNAc = target: GalNAc(b1-4)GlcNAc
Method in brief: as §1

[21] = target: Glc(a1-4)Glc(a1-4)Glc(a1-4)Glc
Method in brief: as §1

Glc(a1-6)Glc(a1-6)Glc = target: Glc(a1-6)Glc(a1-6)Glc
Method in brief: as §1

[22] = target: Glc(a1-6)Glc(a1-6)Glc(a1-6)Glc
Method in brief: as §1

[23] = target: GlcNAc(b1-3)Gal(b1-4)GlcNAc(b1-3)Gal(b1-4)GlcNAc
Method in brief: as §1

[24] = target: GlcNAc(b1-3)Gal(b1-4)GlcNAc(b1-3)Gal(b1-4)GlcNAc(b1-3)Gal(b1-4)GlcNAc(b1-2)Man(a1-3)[GlcNAc(b1-3)Gal(b1-4)GlcNAc(b1-3)Gal(b1-4)GlcNAc(b1-3)Gal(b1-4)GlcNAc(b1-2)Man(a1-6)]Man(b1-4)GlcNAc(b1-4)GlcNAc
Method in brief: as §1

[25] = target: GlcNAc(b1-3)[GlcNAc(b1-4)][GlcNAc(b1-6)]GlcNAc
Method in brief: as §1

Man(a1-3)[Man(a1-6)]Man = target: Man(a1-3)[Man(a1-6)]Man
Method in brief: as §1

[26] = target: Man(a1-3)[Man(a1-6)]Man(a1-6)[Man(a1-3)]Man
Method in brief: as §1

[27] = target: Man(a1-3)[Man(a1-6)]Man(b1-4)GlcNAc(b1-4)[Fuc(a1-6)]GlcNAc
Method in brief: as §1

Man(a1-6)Man = target: Man(a1-6)Man
Method in brief: as §1

[28] = target: Neu5Ac(a2-3)Gal(b1-3)GlcNAc(b1-2)Man(a1-3)[Neu5Ac(a2-3)Gal(b1-3)GlcNAc(b1-2)Man(a1-6)]Man(b1-4)GlcNAc(b1-4)GlcNAc
Method in brief: as §1

[29] = target: Neu5Ac(a2-3)Gal(b1-4)GlcNAc(b1-2)Man
Method in brief: as §1

[30] = target: Neu5Ac(a2-3)Gal(b1-4)GlcNAc(b1-2)Man(a1-3)[GlcNAc(b1-4)][Neu5Ac(a2-3)Gal(b1-4)GlcNAc(b1-2)Man(a1-6)]Man(b1-4)GlcNAc(b1-4)GlcNAc
Method in brief: as §1

[31] = target: Neu5Ac(a2-3)Gal(b1-4)GlcNAc(b1-2)Man(a1-3)[Neu5Ac(a2-3)Gal(b1-4)GlcNAc(b1-2)Man(a1-6)]Man(b1-4)GlcNAc(b1-4)[Fuc(a1-6)]GlcNAc
Method in brief: as §1

[32] = target: Neu5Ac(a2-3)Gal(b1-4)GlcNAc(b1-3)Gal
Method in brief: as §1

[33] = target: Neu5Ac(a2-3)Gal(b1-4)GlcNAc(b1-3)Gal(b1-4)GlcNAc(b1-3)Gal(b1-4)GlcNAc(b1-2)Man(a1-3)[Neu5Ac(a2-3)Gal(b1-4)GlcNAc(b1-3)Gal(b1-4)GlcNAc(b1-3)Gal(b1-4)GlcNAc(b1-2)Man(a1-6)]GalNAc
Method in brief: as §1

[34] = target: Neu5Ac(a2-3)Gal(b1-4)[Fuc(a1-3)]GlcNAc6S
Method in brief: as §1

[35] = target: Neu5Ac(a2-3)[GalNAc(b1-4)]Gal(b1-4)Glc
Method in brief: as §1

[36] = target: Neu5Ac(a2-6)Gal(b1-4)GlcNAc(b1-2)Man(a1-6)[GlcNAc(b1-2)Man(a1-3)]Man(b1-4)GlcNAc(b1-4)GlcNAc
Method in brief: as §1

[37] = target: Neu5Ac(a2-6)Gal(b1-4)GlcNAc(b1-3)Gal(b1-4)GlcNAc(b1-3)Gal(b1-4)GlcNAc(b1-2)Man(a1-3)[Neu5Ac(a2-6)Gal(b1-4)GlcNAc(b1-3)Gal(b1-4)GlcNAc(b1-3)Gal(b1-4)GlcNAc(b1-2)Man(a1-6)]GalNAc
Method in brief: as §1

[38] = target: Neu5Ac(a2-6)Gal(b1-4)GlcNAc(b1-3)Gal(b1-4)GlcNAc(b1-6)[Gal(b1-3)]GalNAc
Method in brief: as §1

[39] = target: Neu5Ac(a2-6)Gal(b1-4)GlcNAc(b1-3)[Neu5Ac(a2-6)Gal(b1-4)GlcNAc(b1-6)]GalNAc
Method in brief: as §1

[40] = target: Neu5Gc(a2-8)Neu5Gc(a2-3)Gal(b1-4)GlcNAc(b1-3)Gal(b1-4)GlcNAc
Method in brief: as §1

[41] = target: Neu5Gc(a2-8)Neu5Gc(a2-6)Gal(b1-4)GlcNAc
Method in brief: as §1

B1: Clone730PsrP (Streptococcus pneumoniae) (protein)
chain: MDHHHHHHHHHHASENLYFQGAMVVGSQTAAATEATAKKVEEDRKKPASDYVASVTNVNLQSYAKRRKRSVDSIEQLLASIKNAAVFSGNTIVNGAPAINASLNIAKSETKVYTGEGVDSVYRVPIYYKLKVTNDGSKLTFTYTVTYVNPKTNDLGNISSMRPGYSIYNSGTSTQTMLTLGSDLGKPSGVKNYITDKNGRQVLSYNTSTMTTQGSGYTWGNGAQMNGFFAKKGYGLTSSWTVPITGTDTSFTFTPYAARTDRIGINYFNGGGKVVESSTT
- glycan array binding signal (z-score) (Fuc(a1-2)Gal): 0.412
- glycan array binding signal (z-score) [1]: 1.96
- glycan array binding signal (z-score) [2]: -0.364
- glycan array binding signal (z-score) [3]: -0.472
- glycan array binding signal (z-score) [4]: 1.79
- glycan array binding signal (z-score) (Fuc(a1-2)Gal6S(b1-4)Glc): -0.11
- glycan array binding signal (z-score) [5]: -0.513
- glycan array binding signal (z-score) [6]: 2.17
- glycan array binding signal (z-score) [7]: 0.059
- glycan array binding signal (z-score) [8]: 0.389
- glycan array binding signal (z-score) [9]: 0.499
- glycan array binding signal (z-score) (Gal(a1-2)Gal): -0.461
- glycan array binding signal (z-score) [10]: -0.459
- glycan array binding signal (z-score) [11]: 2.82
- glycan array binding signal (z-score) [12]: 19.3
- glycan array binding signal (z-score) [13]: -0.281
- glycan array binding signal (z-score) [14]: -0.518
- glycan array binding signal (z-score) [15]: -0.605
- glycan array binding signal (z-score) [16]: -0.508
- glycan array binding signal (z-score) [17]: -0.441
- glycan array binding signal (z-score) [18]: -0.249
- glycan array binding signal (z-score) [19]: -0.616
- glycan array binding signal (z-score) (Gal3S(b1-4)GlcNAc): 0.189
- glycan array binding signal (z-score) [20]: 0.82
- glycan array binding signal (z-score) (Gal3S6S(b1-4)GlcNAc6S): -0.38
- glycan array binding signal (z-score) (Gal4S6S(b1-4)GlcNAc): -0.324
- glycan array binding signal (z-score) (GalNAc(b1-4)Gal(b1-4)Glc): 1.39
- glycan array binding signal (z-score) (GalNAc(b1-4)GlcNAc): 0.829
- glycan array binding signal (z-score) [21]: 2.03
- glycan array binding signal (z-score) (Glc(a1-6)Glc(a1-6)Glc): -0.273
- glycan array binding signal (z-score) [22]: 2.73
- glycan array binding signal (z-score) [23]: -0.488
- glycan array binding signal (z-score) [24]: -0.481
- glycan array binding signal (z-score) [25]: -0.013
- glycan array binding signal (z-score) (Man(a1-3)[Man(a1-6)]Man): 0.888
- glycan array binding signal (z-score) [26]: 2.14
- glycan array binding signal (z-score) [27]: -0.591
- glycan array binding signal (z-score) (Man(a1-6)Man): 3.24
- glycan array binding signal (z-score) [28]: 0.657
- glycan array binding signal (z-score) [29]: 1.83
- glycan array binding signal (z-score) [30]: -0.507
- glycan array binding signal (z-score) [31]: -0.658
- glycan array binding signal (z-score) [32]: -0.586
- glycan array binding signal (z-score) [33]: 1.38
- glycan array binding signal (z-score) [34]: 1.98
- glycan array binding signal (z-score) [35]: -0.647
- glycan array binding signal (z-score) [36]: -0.372
- glycan array binding signal (z-score) [37]: 0.355
- glycan array binding signal (z-score) [38]: -0.382
- glycan array binding signal (z-score) [39]: -0.567
- glycan array binding signal (z-score) [40]: -0.565
- glycan array binding signal (z-score) [41]: -0.41
